GLP1R inv ag – acts as inverse agonist at human GLP-1 receptor. HEK293 GLP-1R CRE-luciferase, luminescence, 24 h; GLP-1R form is constitutively active. Potency, µM (doses to about 38.3 µM), inactives show at the highest dose activity change, negative = inhibition, most hits filed as inhibitors. hit rate 1.6% among 410,000. AID 624417; also: % is scaled to controls: 0 for no effect and ±100 for the full control effect; nearly all actives have a fitted effect of over 55% in size
Target sequence (P43220 whole entry, looked up): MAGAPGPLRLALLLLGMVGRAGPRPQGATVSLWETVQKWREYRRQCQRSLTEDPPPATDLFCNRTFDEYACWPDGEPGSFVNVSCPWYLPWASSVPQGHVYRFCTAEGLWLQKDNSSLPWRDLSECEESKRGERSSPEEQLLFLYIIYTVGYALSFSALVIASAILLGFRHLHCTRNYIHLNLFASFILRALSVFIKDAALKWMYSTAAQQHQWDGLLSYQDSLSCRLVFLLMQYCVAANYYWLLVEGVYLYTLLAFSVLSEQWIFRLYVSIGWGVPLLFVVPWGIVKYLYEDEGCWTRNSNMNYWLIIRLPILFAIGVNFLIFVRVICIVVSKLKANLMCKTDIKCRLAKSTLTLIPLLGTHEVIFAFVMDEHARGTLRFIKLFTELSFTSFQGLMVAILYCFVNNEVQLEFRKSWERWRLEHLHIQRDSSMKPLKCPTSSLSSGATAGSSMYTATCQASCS
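GLP-1R inverse agonism mode: basal reporter luminescence in engineered HEK293 cells measured after one day of compound exposure at 37 deg C, with a 12 min room-temperature detection step.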
BRCA1 expr act – increases BRCA1 expression; MCF7-BRCA1-FFLuc reporter, luminescence, 48 h; response scale: scaled: vehicle 0%, 10 µM genistein 100%; Potency, µM (titrated, usually from 46.1 µM), for inactives: at the highest dose activation, most hits filed as activators; hit rate 1.1% among 380,000; AID 624202; also: nearly all actives have a fitted effect of over 80% in size
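MCF7 cells carrying a BRCA1-firefly luciferase reporter (2000 cells/well, phenol-red free MEM) were attached for 2 h at 37 °C, then given compounds for 48 h. Luminescence was read 15 min after luciferase reagent; activity normalized to genistein (10 microM) and DMSO.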
GLP1R ag – agonists of human GLP-1 receptor. P43220. HEK293 GLP-1R CRE-luciferase, luminescence, 4-6 h; cells express a hypersensitive GLP-1R form. Potency, µM (series often up to 45.6 µM), for inactives: top-dose activation, actives largely listed as activators. hit rate 0.007% among 380,000; also: % of control where 0% means no effect
GLP1R cytotox – cytotoxic in the GLP-1 receptor inverse agonist counter-screen; HEK293 cAMP-luciferase reporter cells, luminescence, 24 h; Potency, µM (series often up to 38.3 µM), for inactives: at the top dose activity change, negative = inhibition, actives largely listed as inhibitors; hit rate 0.13% among 410,000; AID 624418;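 also: loss of luciferase light is scored as toxicity; % is scaled to controls: 0 for no effect and ±100 for the full control effect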
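1536-well qHTS counterscreen of the MLSMR; 200 cells/uL, 12 h pre-incubation, 23 nL cpd, 24 h at 37 deg C 5% CO2, luciferase detection reagent, 12 min RT, luminescence. Inhibition = undesired.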
a7 integrin act – activators of alpha7 integrin expression for muscular dystrophy; Potency, µM (doses to about 38.3 µM), for inactives: top-dose activation, hits mostly activators; alpha7betagal myoblasts, beta-gal FDG fluorescence, 48 h; hit rate 0.064% among 350,000;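 also: 100% = response of the positive control SU9516; nearly all actives have a fitted effect of over 60% in size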
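Alpha7betagal+/- myoblasts (passage 13) were plated 16-24 hr, then exposed to compounds (1:260 dilution of DMSO stock) for 48 hours at 37C. After MPER lysis, β-galactosidase reporter activity was read as FDG fluorescence (ex 480/em 540) after 30 minutes.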
* marks the source's active call; other numbers are inactive results; ? = inconclusive; · = no result given; [ ] = another dose, or the depositor's remark. Compounds with a hit are over-represented: about 2.7% of the library has one in this group of screens. Calls follow the shape of the dose curve; as a rule, active = well fitted curve in the direction sought with a large enough effect; inconclusive = small, poorly fitted or top-dose-only effect, or another doubt; inactive = no such curve, though single readings can be large; an effect the other way counts as inactive or inconclusive. Potency is read from the fitted curve at half-maximal effect.

SMILES	GLP1R inv ag	BRCA1 expr act	GLP1R ag	GLP1R cytotox	a7 integrin act
CCOn1c(-n2nc(C)cc2C)nc2ccccc2c1=O	3.9%	-0.5%	-11.2%	-6.4%	-0.2%
O=P(O)(O)OC[C@@H](O)CO	·	·	19.0%	·	·
CC1CCN(CC(=O)Nc2cccc(C(=O)Nc3cccc(C(F)(F)F)c3)c2)CC1	3.16µM*	-59.0%	16.2%	?	0.0%
O=C(Oc1ccc(F)cc1)c1nc(SCc2ccc(F)cc2)ncc1Cl	-3.3%	·	·	3.9%	·
O=[N+]([O-])c1ccc(C(O)CSC(=S)N2CCCCC2)cc1 (configuration not stated)	?	3.98µM*	18.3%	3.0%	19.4%
CN(c1ccccc1)C(CNS(=O)(=O)c1ccccc1)c1ccccc1 (configuration not stated)	?	·	·	7.7%	·
O=[N+]([O-])c1cccc(/C=N/NC2=NCCCCC2)c1	6.8%	89.9%	-0.9%	4.2%	0.0%
Cc1c(Br)c([N+](=O)[O-])nn1CC(=O)N1CCc2ccccc2C1	-12.2%	-20.5%	2.3%	-5.4%	-14.8%
O=[N+]([O-])c1cc(C(F)(F)F)ccc1Sc1ccc2ccccc2n1	10µM*	-4.3%	0.6%	2.5%	-11.6%
CCCn1cnc2cc(NCc3ccccn3)ccc21	-30.3%	3.98µM*	-4.4%	-3.6%	-10.2%
CCc1ccc2oc(C(=O)N(Cc3ccc(N(C)C)cc3)Cc3ccco3)c(C)c2c1	?	·	·	10.8%	·
CCc1cccc(C)c1NC(=O)c1cc(S(=O)(=O)N2CCN(c3ccccc3)CC2)ccc1F	?	·	·	1.6%	·
CCc1ccc(C(C(=O)NCc2ccc(OC)cc2)N(CCOC)C(=O)Cc2cccs2)cc1 (configuration not stated)	10µM*	-51.8%	1.1%	?	-4.3%
CCC1CN(C(=O)NCc2ccc(F)cc2)c2cc(Cl)ccc2O1 (configuration not stated)	10µM*	-25.3%	4.8%	1.8%	-26.0%
COc1ccc(S(=O)(=O)N2CCOc3ccccc32)cc1	3.55µM*	-36.1%	-3.4%	?	-22.3%
Cc1ccc(C(=O)N(CCCN(C)C)c2nc3ccc(Cl)cc3s2)cc1C	6.31µM*	-61.4%	17.0%	?	-74.7%
O=C(NC(=S)N1CCCCCC1)c1ccccc1Cl	?	-0.7%	-0.1%	5.01µM*	-17.1%
Cc1cc([N+](C)(C)C)cc(C)c1/C=C/c1ccnc2ccccc12	·	-70.7%	·	·	·
COc1ccc(Br)cc1CNC(=O)CCCc1cn(C)c2ccccc12	22.4µM*	-21.6%	5.3%	-6.1%	-1.2%
Cc1ccccc1CN1CCN(C(=O)c2cccc3ccccc23)CC1	10µM*	-19.9%	1.8%	-6.8%	-0.6%
COc1cc(/C=C/c2ccc3ccccc3n2)cc(OC)c1OC	·	3.7%	·	·	·
O=C(NCc1nc(-c2ccc(C(F)(F)F)cc2)no1)c1cccs1	10µM*	-0.8%	-0.8%	-20.2%	18.7%
COc1cc(OC)c(/C=C/c2ccc3ccccc3[n+]2C)c(OC)c1	·	-70.0%	·	·	·
CC(CNC(=O)Cn1ccc2cc(S(=O)(=O)N3CCCCCC3)ccc21)c1ccccc1 (configuration not stated)	11.2µM*	·	·	-8.1%	·
COc1ccc(-c2nnn(Cc3ccccc3F)n2)cc1	?	3.98µM*	1.0%	-3.9%	-2.8%
SMILES	GLP1R inv ag	BRCA1 expr act	GLP1R ag	GLP1R cytotox	a7 integrin act
O=C(Cn1cc(S(=O)(=O)Cc2cccc(Cl)c2)c2ccccc21)NCCc1ccccc1	0.2%	·	·	3.6%	·
Cn1c(O)c(N=NC(=O)c2ccccc2O)c2ccccc21	2.4%	43.3%	4.0%	5.9%	0.4%
Cc1occc1C(=O)NCCCc1ccccc1	-28.1%	12.6µM*	-9.5%	-5.5%	-3.2%
Cc1ccc(-c2noc(C3CCCCC3)n2)cc1	17.0%	10µM*	-12.4%	-0.3%	16.1%
Cc1ccc(CNC(=O)c2nnc(Cc3cccc(F)c3)o2)cc1	3.8%	·	·	7.2%	·
CN1CCN(C(=O)c2ccc(CSc3ccc(Cl)cc3)cc2)CC1	5.62µM*	-27.7%	-2.4%	20.3%	-35.5%
Cc1c(NP(=O)(c2ccc(Br)cc2)c2ccc(Br)cc2)c(=O)n(-c2ccccc2)n1C	11.2µM*	-5.5%	10.5%	-14.6%	13.8%
O=C(NC(=S)Nc1cccc(Cl)c1N1CCCCC1)c1ccc2c(c1)OCCO2	?	-75.8%	-7.0%	-8.1%	0.0%
Cc1ccc(CNc2ccc3c(c2)ncn3C)cc1	0.0%	5.01µM*	1.7%	17.9%	-23.8%
CC(I)CCC(C)[n+]1cccc(I)c1 (configuration not stated)	·	1.1%	·	·	·
Cc1cccc(-c2nc3scc(CCNC(=O)c4ccccc4Cl)n3n2)c1	105.6%	·	·	-14.2%	·
Brc1cccc(Cn2c(-c3cncs3)nc3ccccc32)c1	0.0%	-19.6%	21.2%	-9.8%	1.3%[7.66 µM]
C=C[C@@]1(C)CC(=O)[C@]2(O)[C@@]3(C)[C@@H](O)CCC(C)(C)[C@@H]3[C@H](OC(C)=O)[C@H](O)[C@@]2(C)O1	166.5%	-21.2%	7.94µM*	-11.4%	-23.7%
O=C(NCCc1c[nH]c2ccccc12)c1ccc2c(c1)OCO2	?	?	7.7%	2.0%	19.0%
COc1ccc(C(C)NC(=O)Nc2ccc(C(C)=O)cc2)cc1OC (configuration not stated)	91.9%	11.2µM*	8.1%	1.2%	18.2%
COc1ccc(NC(=O)CN2CCCC2)cc1	-9.2%	-0.4%	8.8%	0.8%	24.1%
O=C(Nc1ccc2c(c1)COC2=O)c1ccc(Cl)c(Cl)c1	13.4%	14.1µM*	-1.2%	-1.4%	0.0%
Cc1cc(C)c2nc(N(CCN(C)C)C(=O)c3ccc(S(=O)(=O)N(C)CC4CCCO4)cc3)sc2c1 (configuration not stated)	10µM*	16.7%	-6.3%	5.3%	-0.3%
COCCCNC(=O)COc1ccc(Br)cc1Cl	21.7%	12.6µM*	5.2%	-6.0%	8.8%
CCOC(=O)c1ccc(/[N+]([O-])=C/c2ccccc2)cc1	0.0%	?	10.2%	-8.9%	-14.2%
Cc1cccc(C(=O)Nc2cc(-c3ccccc3F)nn2-c2ccccc2)c1	10µM*	0.0%	·	0.3%	·
COc1ccc(S(=O)(=O)N2c3ccccc3OCC2C)cc1 (configuration not stated)	?	-53.7%	24.8%	-21.0%	-17.1%

Screens as filed in PubChem.
